This note sets out measurements from PubChem BioAssay (NCATS).

Records with an inconclusive call do not appear. Activity calls are given as the source filed them. The call rests on the fitted dose curve; in most records, active means well fitted cell-killing curve with a large enough effect; inconclusive means small, poorly fitted or top-dose-only effect, or effect the other way; inactive means flat fitted curve, though single readings scatter.

The assay in a line: MultiTox-Fluor Cytotoxicity Assay - LYMP1-002 - Live Cells (AID 955). The settings on record: LYMP1-002 lymphoblastoid live-cell protease fluorescence viability; series mostly up to 46.1 µM. An excerpt:
NIH Chemical Genomics Center [NCGC]
NIH Molecular Libraries Screening Centers Network [MLSCN]
National Institutes of Environmental Health Sciences [NIEHS]
National Toxicology Program [NTP]
We have developed a 1536-well cell-based assay for quantitative high throughput screening (qHTS) against a number of cell lines to determine in vitro cytotoxicity of small molecules. This particular assay uses a human lymphoblastoid cell line (LYMP1-002) purchased from Coriell Institute.
NCGC Assay Protocol Summary:
The MultiTox-Fluor Cytotoxicity Assay (Promega) is a homogeneous method to simultaneously measure the relative number of live and dead cells in culture by detecting changes in cell membrane integrity. There are two fluorogenic peptide substrates in the assay reagent. Viable cells are determined when the cell-permeant substrate (GF-AFC) enters the cell and is cleaved by protease from live cells resulting in liberated fluorophore. This live-cell protease activity restricted to viable cells is proportional to cell number. The dead cells are determined by using fluorogenic cell-impermeant peptide substrate (bis-AAF-R110) which cleaved by dead cell proteases leaking from damaged cell membrane.
Using the MultiTox-Fluor Cytotoxicity Assay, the relative number of live cells was measured in the lymphoblastoid cell line with complete culture medium following compound treatment for 16 hours. The assay was performed in opaque black Kalypsys 1536-well plates. In the screen, tetraoctylammonium bromide was used as positive control. Library compounds were measured for their ability to cause acute toxicity in the cell line, as reflected by a decrease in live cell protease activity, in a concentration-dependent manner. […] AC50 values were determined from concentration-response data modeled with the standard Hill equation.
qHTS protocol for MultiTox-Fluor Cytotoxicity assay
[Step] [Parameter] [Value] [Description]
1. Reagent; 5 uL; 2500 lymphoblastoid cells/well
2. Time; 5 hr; 37 C incubation
4. Controls; 23 nL; Tetraoctylammonium bromide 6.4pM to 92 uM
5. Time; 16 hr; 37 C incubation
6. Reagent; 5 uL; MuliTox-Fluor Assay reagent
7. Time; 60 min; Room Temperature
8. Detection; live-cell fluorescence (Ex/Em=405/510); EnVision plate reader
Keywords: cell viability, cytotoxicity, lymphoblastoid cell line, fluorescence, NTPHTS, NTPHTS_NCGC, NIEHS, EPA, DSSTox, MLSMR, MLSCN, NIH Roadmap, qHTS, NCGC
Take `OCC(CO)(CBr)CBr`: the outcome was inactive.

For `O=C(O)c1ccc([N+](=O)[O-])cc1`, the outcome was inactive.

For the compound `CCCCC(CC)COCCCN` (stereo not given), the outcome was inactive.

As to `c1cc2c3c(c1)ccc1cccc(c13)C2`, the outcome was inactive.

Take `Cc1cc2nc(N)sc2cc1C`: the compound was called inactive.

For `c1c[nH]cn1`, the compound was classed as inactive.

Take `Cc1ccc(S(N)(=O)=O)cc1`: the compound was called inactive.

For `O=c1[nH]ncc2ccccc12`, the result was inactive.

For the compound `C[C@@H]1CC2(OC(O)[C@]3(C)O[C@H]23)O[C@H]2C[C@@]3(C)[C@@H]4CC[C@H]5C(C)(C)C(O[C@@H]6OC[C@@H](O)[C@H](O)[C@H]6O)CC[C@@]56C[C@@]46CC[C@]3(C)[C@@H]12` (stereo not given in full), the compound was called inactive.

Turning to `Cc1ccc(N)cc1[N+](=O)[O-]`, the call was inactive.

Regarding `S=C(NC1CCCCC1)NC1CCCCC1`, the compound was classed as inactive.

`Cc1c(N)cccc1Cl`: the compound was classed as inactive.

As to `O=[N+]([O-])c1ccc(F)cc1F`, the result was inactive.

On to `C=CC(=O)CC`, for which the compound was called inactive.

With `CCCCCCc1ccc(-c2ccc(C#N)cc2)cc1`, the compound was called inactive.

As to `C=CC(C)(O)CCCC(C)CCCC(C)CCCC(C)C` (stereo not given), the compound was called inactive.

Consider `O=C1OC(=O)c2ccccc21`, for which the compound was called inactive.

As to `CC(/C=C/C=C(C)/C=C/C(=O)O)=C\C=C\C=C(C)\C=C\C=C(C)\C=C\C(=O)O`, the compound was classed as inactive.

As for `Brc1cc(Oc2cc(Br)c(Br)c(Br)c2Br)c(Br)c(Br)c1Br`, the compound was called inactive.

`CC(CCC(=O)O)(c1ccc(O)cc1)c1ccc(O)cc1`: the call was inactive.

Regarding `CCc1ccc(C(c2ccc(CC)cc2)C(Cl)Cl)cc1`, the call was inactive.

Turning to `C[Si](C)(C)Cl`, the compound was classed as inactive.

With `Nc1cc(C(=O)O)c(O)c(S(=O)(=O)O)c1`, the result was inactive.

In the case of `CC(=O)OC(C(=O)c1ccccc1)c1ccccc1` (stereo not given), the compound was called inactive.

With `CCCCCCN`, the call was inactive.

With `CCOC(=O)C1OC1c1ccccc1` (stereo not given), the outcome was inactive.

Consider `CC(=O)OC1CC(C)OC(C)O1` (stereo not given), for which the compound was called inactive.

For the compound `Nc1ccc(N=Nc2ccccc2)c(N)c1`, the call was inactive.

For `CCCCC(CC)COP(=O)(OCC(CC)CCCC)OCC(CC)CCCC` (stereo not given), the compound was classed as inactive.

As for `Cc1cc(=O)oc2cc(O)cc(O)c12`, the outcome was inactive.

Consider `NC(=O)c1ccc([N+](=O)[O-])cc1`, for which the call was inactive.

In the case of `CCCCOC(=O)COc1ccc(Cl)cc1Cl`, the outcome was inactive.

As for `CCCC(=O)OC(=O)CCC`, the outcome was inactive.

With `c1ccc(Nc2cccc3ccccc23)cc1`, the compound was classed as inactive.

With `C1CCCNCC1`, the call was inactive.

Consider `CCC(Cl)CC(Cl)C(Cl)C(Cl)C(Cl)C(C)Cl` (stereo not given), for which the call was inactive.

Consider `CC(=O)Nc1cccc(C)c1`, for which the compound was classed as inactive.

Take `Nc1ccc(N)c(Cl)c1`: the compound was called inactive.

Turning to `Cc1ccccc1OCC1CO1` (stereo not given), the compound was classed as inactive.

Take `Brc1ccc(-c2ccccc2)cc1`: the result was inactive.
